Compound activity from PubChem.
Only a selection was taken, and hits are over-represented in it overall.
ROC1-CUL1 inh – inhibitors of human ROC1-CUL1 ubiquitin ligase activity; in vitro K48 di-Ub FRET, acceptor:donor ratio, 45 min; inhibition, % at 10 µM; actives 0.6% (n = 140,000); AID 1347404, 2020; in the data active = inhibition above about 25%
The depositor's hits bear a star.

SMILES	ROC1-CUL1 inh
COc1ccc(OCc2cc(C(=O)NC3CCC3)n[nH]2)c(Cl)c1	4.3
O=C(NC1CCCC1)c1ccc2snnc2c1	0.2
CCc1ccc(N2C(=O)/C(=C/c3cccn3C(C)(C)C)C(=O)NC2=S)cc1	0.8
Cc1ccc(C)c(C(c2ccccc2)C2(Br)C(=O)c3ccccc3C2=O)c1 (centres undefined)	3.5
CCOc1ccc(S(=O)(=O)N2CCOCC2)cc1	-6.9
O=C1NC(=S)N(c2ccc(Br)cc2)C(=O)/C1=C/c1cn(CC(=O)N2CCCc3ccccc32)c2ccccc12	-9.9
Cc1ccc2c(c1)nnn2S(=O)(=O)c1ccc(C(C)(C)C)cc1	0.0
COC(=O)c1c(SC)nc(/C=C/c2ccccc2)[nH]c1=O	-10.6
O=C1NN(c2ccccc2)C(=O)/C1=C/c1ccc(OCc2ccc(Cl)c(Cl)c2)cc1	-12.7
NC(=O)CC(C(=O)O)N1C(=O)/C(=C/c2cccc(Br)c2)SC1=S (centres undefined)	32.8*
c1ccc(-c2cc3ccccn3c3cccc2-3)cc1	93.1*
Cc1oc(-c2cccc(NC(=O)CCc3cccnc3)c2)nc1CNC(=O)c1ccc2c(c1)OCCO2	6.5
O=C1NC(=O)C(=Cc2cc(Cl)c(OCc3ccc(C(=O)O)cc3)c(Cl)c2)C(=O)N1	-2.2
NC(=O)[C@H](Cc1ccccc1)NC1CCN(c2cccc(NC(=O)CCCc3ccccc3)c2)CC1	1.3
CCOc1ccc(NC(=O)CN2CCN(C3CCCCC3)C(=O)C2=O)cc1	57.8*
COc1ccc(CNc2c(F)c(F)c3nc4snc(C)c4cc3c2F)cc1	-5.9
Cc1ccc(Cl)cc1N1CCN(S(=O)(=O)Cc2ccccc2)CC1	15.0
O=C(O)COc1ccccc1/C=C1\C(=O)Nc2ccc(Br)cc21	5.2
CCc1cc(C(=O)NCCC2CN(c3cnn(C)c(=O)c3)CCO2)n(C)n1 (centres undefined)	3.7
COc1nc(OC)nc(Oc2cc(Cl)c(Cl)cc2Cl)n1	-0.1
CCc1ccc(NC(=O)CN2CCN(C3CCCCC3)C(=O)C2=O)cc1	-1.9
CC1=NN(c2cc(Cl)cc(Cl)c2)C(=O)/C1=C\c1ccc(N2CCOCC2)cc1	0.0
CCN1CCN(C2(C(=O)NC3CCc4ccccc43)Cc3ccccc3C2)CC1 (centres undefined)	-0.9
CCOc1cc(/C=C2\N=C(c3ccccc3)OC2=O)ccc1OCc1ccc(Cl)cc1	-2.5
O=C1S/C(=C\c2ccccc2)C(=O)N1Cc1ccc(F)cc1	5.2
SMILES	ROC1-CUL1 inh
Cc1cc2nn(-c3ccc(F)cc3)nc2cc1NC(=O)C(C)C	-2.7
CC1=C(C(=O)N2CCOCC2)C(c2ccccc2Cl)n2nc(C)nc2N1 (centres undefined)	10.7
CC1C(=NC(=O)CSc2nc(-c3ccccc3)c(-c3ccccc3)o2)C(=O)N(c2ccccc2)N1C (centres undefined)	51.8*
CC1=C(C#N)C(=O)N(CCO)C(=O)/C1=C\c1ccc(-c2ccccc2)o1	-12.2
CN1CCN(C2Cc3cc(Cl)ccc3Sc3c(Cl)cccc32)CC1 (centres undefined)	1.6
CCOc1cc(/C=C2\C(=O)NN(c3ccccc3)C2=O)cc(Cl)c1OCCOc1cc(C)ccc1C	43.5*
Cn1c(SCC(=O)NCC(=O)c2ccccc2)nnc1-c1ccc(C(C)(C)C)cc1	1.5
CCOc1c(/C=C2\C(=O)NN(c3ccc(Cl)c(Cl)c3)C2=O)cccc1OC	12.9
Cc1cc(C)c2oc(-c3ccc(C)c(NC(=O)C(c4ccccc4)c4ccccc4)c3)nc2c1	3.2
O=C1C(=C/C=C/c2ccccc2Cl)C(=O)N(c2ccccc2)C(=S)N1c1ccccc1	9.1
c1ccc(CSc2ncc(-c3nnnn3-c3ccccc3)c(-c3ccccc3)n2)cc1	-1.1
CCOc1cc(/C=C2\C(=O)NN(c3ccccc3)C2=O)cc(Cl)c1OCCCOc1ccc(Cl)cc1	2.5
CCOc1c(CNC(C)C)cccc1OC	1.3
CC(=O)Nc1ccc(N2N=C(C)/C(=C/c3ccccc3)C2=O)cc1	40.7*
CN(CCc1ccccc1)C1CCCN(C(=O)c2cnc[nH]2)C1 (centres undefined)	-2.4
CC(C)(C)c1ccc(S(=O)(=O)Nc2ccc(O)c(C(=O)O)c2)cc1	4.3
CN1C(=O)C(C=NCc2ccccc2)c2ccccc21 (centres undefined)	-2.4
Cc1cc(SC#N)ccc1NC(=O)C12CC3CC(CC(C3)C1)C2	7.3
Cc1cc(=O)[nH]c(SCC(=O)c2ccc(O)c(O)c2)n1	15.4
CC1CCc2c(sc(NC(=O)C3CC3)c2C(=O)OC(C)C)C1 (centres undefined)	-0.9
O=C1NN(c2cccc(Cl)c2)C(=O)/C1=C\c1ccc(-c2ccc(C(=O)O)c(Cl)c2)o1	44.1*
COC(=O)c1cc(Br)cc(O)c1O	83.1*
COc1ccc(-c2ccc(OC)c(OC)c2OC)c(OC)c1OC	-5.5
CN1C(=O)C(=Cc2cc(Br)c(N(C)C)o2)C(=O)N(C)C1=O	0.0
Cc1ccc(S(=O)(=O)Nc2cc(Sc3nc4ccccc4s3)c(O)c3ccccc23)cc1	9.6
